Measured values: the supplement of paper PMC10849652
Targets with a hit are over-represented here; the source holds about 7,900 in all. About 0.6% of all pairs of compound and target were hits.

Key:
Assay in all cases: log2 fold change, soluble protein after heating vs DMSO (PISA); higher = thermal stabilisation; K562 cells, 10 uM, 30 min; active = over 0.2 and 3.5 SD of the protein, either way, in both replicates (recomputed)
IRAK-1-4 Inhibitor I = compound: C1COCCN1CCN2C3=CC=CC=C3N=C2NC(=O)C4=CC(=CC=C4)[N+](=O)[O-] [IRAK-1-4 Inhibitor I]
In short: (§1)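 For each measurement, 10 μM compound was applied for 30 min to K562 cells at 2×10^6 cells/mL. Aliquots were heated for 3 min across 48°C-58°C, pooled, and extracted in PBS with 0.5% NP-40 at 4°C; the supernatant after 21,000xg for 90 min was soluble protein. This was quantified by TMTpro 16plex LC-MS/MS with channel sums equalised, and thermal stability was reported relative to control samples from duplicates, on a log2 fold-change scale.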

ibrutinib = compound: C=CC(=O)N1CCC[C@@H](n2nc(-c3ccc(Oc4ccccc4)cc3)c3c(N)ncnc32)C1 [ibrutinib]
In short: as §1

[1] = compound: CC(=O)c1cnc2ccc(-c3cc(Cl)c(O)c(Cl)c3)nc2c1N[C@H]1CC[C@H](CN(C)C)CC1
In short: as §1

ralimetinib = compound: CC(C)(C)Cn1c(N)nc2ccc(-c3[nH]c(C(C)(C)C)nc3-c3ccc(F)cc3)nc21 [ralimetinib]
In short: as §1

[2] = compound: CC(C)(O)CC(=O)NCCn1ccc2ncnc(Nc3ccc(Oc4cccc(C(F)(F)F)c4)c(Cl)c3)c21
In short: as §1

[3] = compound: CC(C)C1=C2N=C(C=C(N2N=C1)NCC3=CC=CC=C3)NCCCCCCN
In short: as §1

[4] = compound: CC(C)C[C@@H](C=O)NC(=O)[C@H](CC(C)C)NC(=O)[C@H](CC(C)C)NC(=O)OCc1ccccc1
In short: as §1

pinometostat = compound: CC(C)N(C[C@H]1O[C@@H](n2cnc3c(N)ncnc32)[C@H](O)[C@@H]1O)[C@H]1C[C@@H](CCc2nc3cc(C(C)(C)C)ccc3[nH]2)C1 [pinometostat]
In short: as §1

[5] = compound: CC1=C(C(CC(=O)N1)C2=CC=C(C=C2)C(F)(F)F)C(=O)NC3=C(C=C4C(=C3)C=NN4)F
In short: as §1

[6] = compound: CC1=C(C2=C(C=C1)C(=O)C3=CC=CC=C3N2CCCN)C
In short: as §1

Measured: log2 fold change

AP2A2 isoform 2 (UniProt O94973)
inactive: IRAK-1-4 Inhibitor I -0.003 | ibrutinib -0.015 | [1] 0.008 | ralimetinib 0.006 | [2] 0.033 | [3] 0.019 | [4] 0.032 | pinometostat 0.025 | [5] -0.02 | [6] 0.107

BPHL (UniProt Q86WA6)
Sequence of UniProt Q86WA6 (Q86WA6 whole entry, looked up): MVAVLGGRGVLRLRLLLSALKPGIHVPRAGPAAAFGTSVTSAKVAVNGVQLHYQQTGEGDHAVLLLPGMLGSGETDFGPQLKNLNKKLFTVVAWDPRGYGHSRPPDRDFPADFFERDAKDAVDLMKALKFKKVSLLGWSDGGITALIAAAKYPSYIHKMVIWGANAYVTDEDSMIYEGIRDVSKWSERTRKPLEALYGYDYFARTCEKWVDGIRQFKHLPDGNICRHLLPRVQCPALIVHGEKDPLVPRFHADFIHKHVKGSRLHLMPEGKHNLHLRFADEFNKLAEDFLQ
inactive: IRAK-1-4 Inhibitor I 0.009 | ibrutinib -0.062 | [1] -0.034 | ralimetinib -0.045 | [2] -0.023 | [3] 0.123 | [4] 0.071 | pinometostat 0.061 | [5] 0.016 | [6] -0.244

ATP1A4 (UniProt Q13733)
inactive: IRAK-1-4 Inhibitor I 0.002 | ibrutinib -0.013 | [1] 0.032 | ralimetinib -0.025 | [2] -0.025 | [3] 0.121 | [4] -0.033 | pinometostat -0.017 | [5] 0.016 | [6] 0.03

ARMC8 (UniProt Q8IUR7)
inactive: IRAK-1-4 Inhibitor I -0.025 | ibrutinib -0.017 | [1] 0.036 | ralimetinib 0.084 | [2] -0.011 | [3] -0.01 | [4] -0.093 | pinometostat -0.021 | [5] -0.025 | [6] -0.07

AHSA1 (UniProt O95433)
inactive: IRAK-1-4 Inhibitor I 0.002 | ibrutinib -0.043 | [1] -0.007 | ralimetinib 0 | [2] -0.022 | [3] -0.038 | [4] -0.008 | pinometostat -0.045 | [5] 0.003 | [6] 0

BAP1 (UniProt Q92560)
Sequence of UniProt Q92560 (Q92560 whole entry, looked up): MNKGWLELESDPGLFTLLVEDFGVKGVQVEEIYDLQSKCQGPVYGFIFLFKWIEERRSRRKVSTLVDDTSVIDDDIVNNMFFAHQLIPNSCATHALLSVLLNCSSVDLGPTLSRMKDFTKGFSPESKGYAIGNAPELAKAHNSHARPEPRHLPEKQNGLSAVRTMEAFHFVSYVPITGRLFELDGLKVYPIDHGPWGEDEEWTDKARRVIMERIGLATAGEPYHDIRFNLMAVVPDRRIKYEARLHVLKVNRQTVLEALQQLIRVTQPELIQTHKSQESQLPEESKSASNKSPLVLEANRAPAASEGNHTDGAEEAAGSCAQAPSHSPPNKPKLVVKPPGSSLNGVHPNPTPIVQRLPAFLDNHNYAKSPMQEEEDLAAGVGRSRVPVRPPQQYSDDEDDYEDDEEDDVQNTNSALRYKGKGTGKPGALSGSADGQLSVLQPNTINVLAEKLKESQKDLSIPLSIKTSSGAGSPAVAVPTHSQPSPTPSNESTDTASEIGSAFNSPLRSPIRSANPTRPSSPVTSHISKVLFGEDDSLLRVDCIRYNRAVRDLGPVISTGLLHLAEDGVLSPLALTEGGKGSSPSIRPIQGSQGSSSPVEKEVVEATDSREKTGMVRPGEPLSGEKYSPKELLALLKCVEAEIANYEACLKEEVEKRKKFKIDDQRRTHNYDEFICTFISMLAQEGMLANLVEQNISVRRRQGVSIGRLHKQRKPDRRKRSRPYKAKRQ
inactive: IRAK-1-4 Inhibitor I -0.038 | ibrutinib -0.056 | [1] -0.125 | ralimetinib 0.06 | [2] -0.014 | [3] -0.217 | [4] 0.048 | pinometostat 0.163 | [5] -0.116 | [6] -0.17

ACBD6 (UniProt Q9BR61)
Sequence of UniProt Q9BR61 (Q9BR61 whole entry, looked up): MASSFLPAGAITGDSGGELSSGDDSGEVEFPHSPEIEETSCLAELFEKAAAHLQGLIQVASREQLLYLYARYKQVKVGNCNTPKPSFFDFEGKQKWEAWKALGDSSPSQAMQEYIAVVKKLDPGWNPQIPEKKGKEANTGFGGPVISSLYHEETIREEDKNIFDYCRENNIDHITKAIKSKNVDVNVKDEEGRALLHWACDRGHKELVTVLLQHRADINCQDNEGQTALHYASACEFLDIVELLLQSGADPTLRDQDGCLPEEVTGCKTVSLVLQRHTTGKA
active: [1] 0.477
inactive: IRAK-1-4 Inhibitor I -0.072 | ibrutinib 0.009 | ralimetinib -0.169 | [2] -0.068 | [3] 0.173 | [4] 0.159 | pinometostat 0.008 | [5] 0.023 | [6] 0.074

ACTR1B (UniProt P42025)
inactive: IRAK-1-4 Inhibitor I 0.066 | ibrutinib 0.003 | [1] -0.041 | ralimetinib 0.07 | [2] -0.065 | [3] 0.042 | [4] -0.071 | pinometostat 0.003 | [5] -0.099 | [6] -0.013

AGO1 (UniProt Q9UL18)
inactive: IRAK-1-4 Inhibitor I 0.02 | ibrutinib 0.05 | [1] 0.019 | ralimetinib -0.023 | [2] -0.001 | [3] -0.01 | [4] 0.07 | pinometostat 0.061 | [5] 0.144 | [6] 0.076

ASNS (UniProt P08243)
inactive: IRAK-1-4 Inhibitor I 0.046 | ibrutinib 0.015 | [1] 0.006 | ralimetinib -0.033 | [2] -0.029 | [3] 0.017 | [4] -0.003 | pinometostat -0.034 | [5] -0.007 | [6] -0.007

AP2B1 isoform 2 (UniProt P63010)
inactive: IRAK-1-4 Inhibitor I -0.002 | ibrutinib 0.025 | [1] -0.034 | ralimetinib 0 | [2] 0.008 | [3] 0.029 | [4] 0.005 | pinometostat 0.011 | [5] 0.027 | [6] 0.035

ATP1B3 (UniProt P54709)
Sequence of UniProt P54709 (P54709 whole entry, looked up): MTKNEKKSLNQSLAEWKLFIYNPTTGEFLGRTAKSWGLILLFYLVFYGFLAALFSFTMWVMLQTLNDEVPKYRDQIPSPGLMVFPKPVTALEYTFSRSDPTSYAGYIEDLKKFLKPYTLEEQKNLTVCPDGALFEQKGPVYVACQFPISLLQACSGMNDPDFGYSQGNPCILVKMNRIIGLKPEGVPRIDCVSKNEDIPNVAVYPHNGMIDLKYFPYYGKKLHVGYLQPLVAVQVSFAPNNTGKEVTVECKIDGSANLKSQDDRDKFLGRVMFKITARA
inactive: IRAK-1-4 Inhibitor I 0.025 | ibrutinib 0.043 | [1] -0.03 | ralimetinib -0.036 | [2] 0.01 | [3] 0.154 | [4] -0.008 | pinometostat -0.056 | [5] -0.012 | [6] -0.032

ACSL1 (UniProt P33121)
Sequence of UniProt P33121 (P33121 whole entry, looked up): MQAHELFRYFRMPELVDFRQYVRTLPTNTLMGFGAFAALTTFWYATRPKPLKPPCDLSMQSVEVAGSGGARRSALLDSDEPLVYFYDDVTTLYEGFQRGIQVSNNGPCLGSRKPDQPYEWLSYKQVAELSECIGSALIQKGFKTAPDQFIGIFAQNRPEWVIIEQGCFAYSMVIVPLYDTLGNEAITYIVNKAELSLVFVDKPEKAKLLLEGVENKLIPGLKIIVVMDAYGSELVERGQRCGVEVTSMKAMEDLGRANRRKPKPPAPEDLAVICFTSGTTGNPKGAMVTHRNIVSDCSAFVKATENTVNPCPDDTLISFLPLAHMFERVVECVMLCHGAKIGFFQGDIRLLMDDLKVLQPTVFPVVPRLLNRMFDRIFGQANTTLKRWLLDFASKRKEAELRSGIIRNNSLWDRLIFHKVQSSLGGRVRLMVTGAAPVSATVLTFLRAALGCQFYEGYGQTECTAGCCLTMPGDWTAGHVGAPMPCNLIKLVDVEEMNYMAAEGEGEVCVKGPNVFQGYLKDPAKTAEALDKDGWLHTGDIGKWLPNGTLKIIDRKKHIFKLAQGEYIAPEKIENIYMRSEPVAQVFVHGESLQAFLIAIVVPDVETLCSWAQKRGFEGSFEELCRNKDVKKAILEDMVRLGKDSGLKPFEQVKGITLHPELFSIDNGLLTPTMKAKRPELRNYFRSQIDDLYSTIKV
inactive: IRAK-1-4 Inhibitor I -0.004 | ibrutinib 0.017 | [1] -0.037 | ralimetinib -0.018 | [2] 0.01 | [4] -0.057 | pinometostat 0.008 | [5] 0.058 | [6] 0.03
active: [3] -0.243

ACACB (UniProt O00763)
inactive: IRAK-1-4 Inhibitor I -0.23 | ibrutinib 0.02 | [1] 0.108 | ralimetinib 0.216 | [2] 0 | [4] 0.066 | pinometostat 0.315 | [5] 0.11 | [6] 0.027
active: [3] -0.515

ARGLU1 (UniProt Q9NWB6)
active: [1] -0.633
inactive: IRAK-1-4 Inhibitor I -0.289 | ibrutinib -0.019 | ralimetinib -0.029 | [2] 0.15 | [3] 0.023 | [4] -0.001 | pinometostat 0.127 | [5] -0.019 | [6] 0.134

BAIAP2 (UniProt Q9UQB8)
inactive: IRAK-1-4 Inhibitor I -0.016 | ibrutinib -0.032 | ralimetinib -0.034 | [2] -0.033 | [3] -0.056 | [4] 0.062 | pinometostat 0 | [5] 0.001 | [6] 0.041
active: [1] -0.265

AKT1 (UniProt P31749)
inactive: IRAK-1-4 Inhibitor I -0.014 | ibrutinib -0.244 | [1] 0.03 | ralimetinib -0.023 | [2] 0.01 | [3] -0.141 | [4] 0.07 | pinometostat -0.051 | [5] -0.161 | [6] -0.038

BZW1 isoform 3 (UniProt Q7L1Q6)
inactive: IRAK-1-4 Inhibitor I -0.118 | ibrutinib -0.123 | [1] 0.005 | ralimetinib 0.049 | [2] -0.296 | [4] 0.007 | pinometostat 0.123 | [5] 0.006 | [6] 0.068
active: [3] -0.422

ATOX1 (UniProt O00244)
Sequence of UniProt O00244 (O00244 whole entry, looked up): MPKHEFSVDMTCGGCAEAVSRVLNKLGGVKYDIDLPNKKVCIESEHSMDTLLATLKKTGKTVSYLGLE
inactive: IRAK-1-4 Inhibitor I 0.018 | ibrutinib 0.01 | [1] 0.154 | ralimetinib 0.23 | [2] -0.005 | [3] 0.109 | [4] -0.198 | pinometostat -0.153 | [5] -0.004 | [6] 0.099

ARL3 (UniProt P36405)
Sequence of UniProt P36405 (P36405 whole entry, looked up): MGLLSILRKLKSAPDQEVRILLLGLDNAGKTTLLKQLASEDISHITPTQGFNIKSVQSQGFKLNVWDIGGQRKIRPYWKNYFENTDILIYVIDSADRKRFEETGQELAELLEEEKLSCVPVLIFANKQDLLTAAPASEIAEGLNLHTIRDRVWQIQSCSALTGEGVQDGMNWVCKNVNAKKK
inactive: IRAK-1-4 Inhibitor I 0.049 | ibrutinib -0.01 | [1] -0.033 | ralimetinib -0.042 | [2] -0.034 | [3] 0.065 | [4] -0.057 | pinometostat -0.029 | [5] 0.002 | [6] 0.017

AGAP3 isoform 4 (UniProt Q96P47)
inactive: IRAK-1-4 Inhibitor I -0.024 | ibrutinib -0.018 | [1] -0.223 | ralimetinib 0.25 | [2] 0.009 | [3] -0.182 | [4] -0.044 | pinometostat 0.245 | [5] -0.107 | [6] -0.043

AIFM2 (UniProt Q9BRQ8)
Sequence of UniProt Q9BRQ8 (Q9BRQ8 whole entry, looked up): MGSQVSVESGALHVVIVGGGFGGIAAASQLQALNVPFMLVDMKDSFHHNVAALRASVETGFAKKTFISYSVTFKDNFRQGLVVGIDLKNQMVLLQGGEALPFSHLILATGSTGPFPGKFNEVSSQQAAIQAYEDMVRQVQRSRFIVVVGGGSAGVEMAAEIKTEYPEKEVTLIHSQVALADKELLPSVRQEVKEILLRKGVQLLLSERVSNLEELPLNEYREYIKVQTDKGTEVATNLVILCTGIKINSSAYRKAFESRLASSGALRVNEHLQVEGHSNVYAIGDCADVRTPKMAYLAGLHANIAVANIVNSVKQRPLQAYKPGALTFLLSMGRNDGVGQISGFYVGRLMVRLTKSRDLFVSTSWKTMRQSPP
inactive: IRAK-1-4 Inhibitor I 0.011 | ibrutinib -0.008 | [1] 0 | ralimetinib -0.005 | [2] 0.189 | [3] 0.161 | [4] -0.061 | pinometostat 0.044 | [5] -0.062 | [6] 0.021

ATAD3B (UniProt Q5T9A4)
inactive: IRAK-1-4 Inhibitor I -0.05 | ibrutinib 0.045 | [1] -0.01 | ralimetinib 0.122 | [2] -0.011 | [4] 0.066 | pinometostat 0.276 | [5] 0.077 | [6] 0.024
active: [3] -0.472

AGPAT5 (UniProt Q9NUQ2)
Sequence of UniProt Q9NUQ2 (Q9NUQ2 whole entry, looked up): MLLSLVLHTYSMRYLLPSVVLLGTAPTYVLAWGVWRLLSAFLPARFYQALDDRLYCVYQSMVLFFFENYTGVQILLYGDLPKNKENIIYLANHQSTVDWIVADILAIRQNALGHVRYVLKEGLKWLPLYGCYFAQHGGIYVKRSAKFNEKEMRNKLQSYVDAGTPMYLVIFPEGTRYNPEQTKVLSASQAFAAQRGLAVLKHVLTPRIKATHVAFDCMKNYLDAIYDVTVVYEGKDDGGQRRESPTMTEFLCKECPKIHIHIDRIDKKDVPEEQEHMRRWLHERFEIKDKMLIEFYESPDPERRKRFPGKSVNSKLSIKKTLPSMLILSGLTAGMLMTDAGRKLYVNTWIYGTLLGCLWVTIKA
inactive: IRAK-1-4 Inhibitor I 0.047 | ibrutinib 0.003 | [1] 0.062 | ralimetinib -0.037 | [2] 0.03 | [3] -0.163 | [4] 0.002 | pinometostat 0.007 | [5] -0.001 | [6] 0.021

B4GALT1 (UniProt P15291)
inactive: IRAK-1-4 Inhibitor I 0.034 | ibrutinib -0.057 | [1] -0.019 | ralimetinib 0.094 | [2] 0.094 | [4] 0.017 | pinometostat -0.051 | [5] 0.006 | [6] -0.03
active: [3] -0.294

ALG5 (UniProt Q9Y673)
Sequence of UniProt Q9Y673 (Q9Y673 whole entry, looked up): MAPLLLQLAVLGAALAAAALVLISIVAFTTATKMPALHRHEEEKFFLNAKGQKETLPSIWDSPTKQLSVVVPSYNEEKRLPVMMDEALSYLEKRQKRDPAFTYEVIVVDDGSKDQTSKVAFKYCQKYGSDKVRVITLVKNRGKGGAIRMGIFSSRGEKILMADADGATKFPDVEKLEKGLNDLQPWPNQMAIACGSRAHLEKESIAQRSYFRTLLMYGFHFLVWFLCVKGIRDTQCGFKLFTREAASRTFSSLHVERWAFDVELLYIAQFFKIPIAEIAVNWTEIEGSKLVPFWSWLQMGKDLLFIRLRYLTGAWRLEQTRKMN
inactive: IRAK-1-4 Inhibitor I 0.026 | ibrutinib -0.043 | ralimetinib 0.009 | [2] -0.009 | [3] -0.004 | [4] 0 | pinometostat -0.002 | [5] -0.057 | [6] 0.07
active: [1] -0.281

AARS2 (UniProt Q5JTZ9)
Sequence of UniProt Q5JTZ9 (Q5JTZ9 whole entry, looked up): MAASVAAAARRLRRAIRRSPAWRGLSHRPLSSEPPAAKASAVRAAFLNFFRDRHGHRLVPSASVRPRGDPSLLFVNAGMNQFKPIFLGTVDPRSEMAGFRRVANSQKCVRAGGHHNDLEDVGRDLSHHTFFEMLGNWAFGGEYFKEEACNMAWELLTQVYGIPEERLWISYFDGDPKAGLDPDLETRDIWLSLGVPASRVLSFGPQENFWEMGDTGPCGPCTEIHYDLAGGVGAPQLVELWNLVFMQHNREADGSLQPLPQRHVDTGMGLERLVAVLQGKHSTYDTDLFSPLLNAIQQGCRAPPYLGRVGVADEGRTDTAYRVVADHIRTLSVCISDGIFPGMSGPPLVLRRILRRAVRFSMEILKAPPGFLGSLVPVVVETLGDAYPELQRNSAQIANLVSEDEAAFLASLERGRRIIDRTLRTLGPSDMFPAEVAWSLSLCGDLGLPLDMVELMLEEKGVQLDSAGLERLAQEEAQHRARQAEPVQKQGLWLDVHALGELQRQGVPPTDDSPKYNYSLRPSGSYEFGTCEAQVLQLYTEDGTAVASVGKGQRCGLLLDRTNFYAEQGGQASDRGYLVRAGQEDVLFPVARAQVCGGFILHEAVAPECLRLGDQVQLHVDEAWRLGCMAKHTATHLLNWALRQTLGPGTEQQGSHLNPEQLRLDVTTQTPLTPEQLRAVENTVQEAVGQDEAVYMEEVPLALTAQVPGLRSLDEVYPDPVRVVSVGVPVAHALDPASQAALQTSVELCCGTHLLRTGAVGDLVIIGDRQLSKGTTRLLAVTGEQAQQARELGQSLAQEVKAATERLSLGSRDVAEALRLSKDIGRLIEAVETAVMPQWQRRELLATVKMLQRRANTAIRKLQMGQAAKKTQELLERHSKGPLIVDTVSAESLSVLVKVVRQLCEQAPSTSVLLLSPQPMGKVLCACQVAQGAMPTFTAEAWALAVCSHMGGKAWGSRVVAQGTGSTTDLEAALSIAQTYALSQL
inactive: IRAK-1-4 Inhibitor I 0 | ibrutinib -0.025 | [1] -0.025 | ralimetinib -0.011 | [2] -0.099 | [3] -0.15 | [4] -0.013 | pinometostat 0.006 | [5] 0.002 | [6] 0.048

ABCA4 (UniProt P78363)
inactive: IRAK-1-4 Inhibitor I 0.128 | ibrutinib 0.078 | [1] -0.014 | ralimetinib 0.215 | [2] -0.047 | [3] 0.127 | [4] 0.481 | pinometostat -0.06 | [5] -0.05 | [6] 0.082

ACO2 (UniProt Q99798)
inactive: IRAK-1-4 Inhibitor I 0.023 | ibrutinib 0.025 | [1] -0.016 | ralimetinib -0.019 | [2] -0.068 | [3] -0.058 | [4] -0.022 | pinometostat -0.033 | [5] -0.049 | [6] 0.076

ANKRD29 (UniProt Q8N6D5)
Sequence of UniProt Q8N6D5 (Q8N6D5 whole entry, looked up): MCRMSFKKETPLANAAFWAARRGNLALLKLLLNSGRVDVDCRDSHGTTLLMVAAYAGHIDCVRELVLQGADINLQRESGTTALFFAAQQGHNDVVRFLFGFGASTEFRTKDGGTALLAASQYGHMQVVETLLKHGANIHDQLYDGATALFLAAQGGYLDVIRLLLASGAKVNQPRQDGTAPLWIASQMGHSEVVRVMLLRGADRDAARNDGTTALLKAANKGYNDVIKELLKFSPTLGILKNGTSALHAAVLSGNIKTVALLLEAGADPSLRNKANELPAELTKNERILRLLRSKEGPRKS
inactive: IRAK-1-4 Inhibitor I -0.001 | ibrutinib -0.18 | [1] 0.026 | ralimetinib -0.057 | [2] -0.15 | [3] 0.007 | [4] -0.153 | pinometostat -0.012 | [5] 0.009 | [6] 0.024
